Source: PubChem BioAssay AID1159580 (chemical genetic matrix, 2015)
Among all 5,500 compounds or so, about 2,000 (36%) were called active. Another 18% or so got no clear call; they are omitted. Cut-off read from the data, not from the text of the source: active = normalized growth mostly below about 0.91 (no sharp cut-off); inconclusive = no clear call, values can overlap the other calls; inactive = mostly above about 0.92. This is one part of the list.

Assay: chemical genetic growth profiling, strain panel (AID 1159580);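 note: tested at 20 µM; growth read once vehicle control cultures reached saturation at 30 °C; 1 = growth at the plate median or of vehicle wells; lower values mean less growth of the strain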
Details: growth OD
[1] = S. cerevisiae deletion strains, locus YDL101C, strain DUN1, stronger effect = lower value
[2] = S. cerevisiae deletion strains, locus YHR030C, strain SLT2, stronger effect = lower value

Measured: normalized growth

Cc1onc(-c2c(Cl)cccc2Cl)c1C(=O)Oc1ccc(Cl)c(Cl)c1
inactive: S. cerevisiae deletion strains, locus YAL013W, strain DEP1, stronger effect = lower value 1.01 | S. cerevisiae deletion strains, locus YBR229C, strain ROT2, stronger effect = lower value 0.995 | [1] 0.996 | S. cerevisiae deletion strains, locus YDR150W, strain NUM1, stronger effect = lower value 1.01 | S. cerevisiae deletion strains, locus YEL061C, strain CIN8, stronger effect = lower value 1.01 | S. cerevisiae deletion strains, locus YGR078C, strain PAC10, stronger effect = lower value 1.03 | [2] 1.21 | S. cerevisiae deletion strains, locus YHR087W, strain rtc3, stronger effect = lower value 1.06 | S. cerevisiae deletion strains, locus YJR043C, strain POL32, stronger effect = lower value 0.998 | S. cerevisiae deletion strains, locus YJR075W, strain HOC1, stronger effect = lower value 0.99 | S. cerevisiae deletion strains, locus YLR039C, strain RIC1, stronger effect = lower value 1.19 | S. cerevisiae deletion strains, locus YLR058C, strain SHM2 (second series), stronger effect = lower value 0.986 | S. cerevisiae deletion strains, locus YLR085C, strain ARP6, stronger effect = lower value 0.991 | S. cerevisiae deletion strains, locus YLR262C, strain YPT6, stronger effect = lower value 1.16 | S. cerevisiae deletion strains, locus YML094W, strain GIM5, stronger effect = lower value 0.998 | S. cerevisiae deletion strains, locus YMR219W, strain ESC1, stronger effect = lower value 0.992 | S. cerevisiae deletion strains, locus YMR263W, strain SAP30, stronger effect = lower value 1.01 | S. cerevisiae deletion strains, locus YNL128W, strain TEP1, stronger effect = lower value 1 | S. cerevisiae deletion strains, locus YNL153C, strain GIM3, stronger effect = lower value 1.03 | S. cerevisiae deletion strains, locus YNL298W, strain CLA4 (second series), stronger effect = lower value 1.01 | S. cerevisiae deletion strains, locus YNL322C, strain KRE1, stronger effect = lower value 1.01 | S. cerevisiae deletion strains, locus YNR030W, strain Alg12, stronger effect = lower value 0.987 | S. cerevisiae deletion strains, locus YOL006C, strain TOP1, stronger effect = lower value 1.07 | S. cerevisiae deletion strains, locus YPL055C, strain LGE1, stronger effect = lower value 1 | S. cerevisiae deletion strains, locus YPL241C, strain CIN2, stronger effect = lower value 0.973 | S. cerevisiae deletion strains, locus YPR135W, strain CTF4, stronger effect = lower value 1.14 | S. cerevisiae strains, strain wild type, stronger effect = lower value 1.01

CCCCCCCCCCCC(=O)NOC(=O)c1c(-c2c(Cl)cccc2Cl)noc1C
active: [2] 0.139 | S. cerevisiae deletion strains, locus YHR079C, strain IRE1, stronger effect = lower value 0.139 | S. cerevisiae deletion strains, locus YJL095W, strain BCK1, stronger effect = lower value 0.117 | S. cerevisiae deletion strains, locus YJR066W, strain TOR1 (second series), stronger effect = lower value 0.451 | S. cerevisiae deletion strains, locus YKL203C, strain TOR2, stronger effect = lower value 0.66 | S. cerevisiae deletion strains, locus YLR113W, strain HOG1, stronger effect = lower value 0.415 | S. cerevisiae deletion strains, locus YLR403W, strain SFP1, stronger effect = lower value 0.553 | S. cerevisiae deletion strains, locus YNL183C, strain NPR1, stronger effect = lower value 0.571 | S. cerevisiae deletion strains, locus YOR119C, strain RIO1, stronger effect = lower value 0.578 | S. cerevisiae deletion strains, locus YPL153C, strain RAD53, stronger effect = lower value 0.533 | S. cerevisiae deletion strains, locus YPL204W, strain HRR25, stronger effect = lower value 0.63 | S. cerevisiae deletion strains, locus YPL256C, strain CLN2, stronger effect = lower value 0.697
inactive: S. cerevisiae deletion strains, locus YAR019C, strain CDC15, stronger effect = lower value 0.984 | S. cerevisiae deletion strains, locus YBL105C, strain PKC1, stronger effect = lower value 0.986 | S. cerevisiae deletion strains, locus YBR135W, strain CKS1, stronger effect = lower value 0.984 | S. cerevisiae deletion strains, locus YBR136W, strain MEC1, stronger effect = lower value 0.985 | S. cerevisiae deletion strains, locus YBR160W, strain CDC28, stronger effect = lower value 0.998 | S. cerevisiae deletion strains, locus YDL017W, strain CDC7, stronger effect = lower value 0.986 | S. cerevisiae deletion strains, locus YDL028C, strain MPS1, stronger effect = lower value 0.988 | [1] 0.999 | S. cerevisiae deletion strains, locus YDL108W, strain KIN28, stronger effect = lower value 0.982 | S. cerevisiae deletion strains, locus YDL132W, strain cdc53, stronger effect = lower value 0.986 | S. cerevisiae deletion strains, locus YDL214C, strain PRR2, stronger effect = lower value 0.948 | S. cerevisiae deletion strains, locus YDR052C, strain DBF4, stronger effect = lower value 0.997 | S. cerevisiae deletion strains, locus YDR054C, strain cdc34, stronger effect = lower value 0.988 | S. cerevisiae deletion strains, locus YDR226W, strain ADK1, stronger effect = lower value 0.981 | S. cerevisiae deletion strains, locus YDR477W, strain SNF1, stronger effect = lower value 0.818 | S. cerevisiae deletion strains, locus YER123W, strain YCK3, stronger effect = lower value 0.656 | S. cerevisiae deletion strains, locus YER133W, strain GLC7, stronger effect = lower value 0.779 | S. cerevisiae deletion strains, locus YFL009W, strain cdc4, stronger effect = lower value 0.99 | S. cerevisiae deletion strains, locus YFL029C, strain CAK1, stronger effect = lower value 0.989 | S. cerevisiae deletion strains, locus YFR003C, strain YPI1, stronger effect = lower value 0.984 | S. cerevisiae deletion strains, locus YFR019W, strain FAB1, stronger effect = lower value 0.874 | S. cerevisiae deletion strains, locus YFR028C, strain CDC14, stronger effect = lower value 0.996 | S. cerevisiae deletion strains, locus YGR040W, strain KSS1, stronger effect = lower value 0.838 | S. cerevisiae deletion strains, locus YGR052W, strain FMP48, stronger effect = lower value 0.641 | S. cerevisiae deletion strains, locus YGR092W, strain DBF2, stronger effect = lower value 0.586 | S. cerevisiae deletion strains, locus YHR082C, strain KSP1, stronger effect = lower value 0.9 | S. cerevisiae deletion strains, locus YHR205W, strain SCH9, stronger effect = lower value 0.586 | S. cerevisiae deletion strains, locus YIL147C, strain SLN1, stronger effect = lower value 0.984 | S. cerevisiae deletion strains, locus YJL128C, strain PBS2, stronger effect = lower value 1 | S. cerevisiae deletion strains, locus YJL157C, strain FAR1, stronger effect = lower value 0.909 | S. cerevisiae deletion strains, locus YJR016C, strain ILV3, stronger effect = lower value 0.984 | S. cerevisiae deletion strains, locus YJR066W, strain TOR1, stronger effect = lower value 0.583 | S. cerevisiae deletion strains, locus YKL048C, strain ELM1, stronger effect = lower value 0.995 | S. cerevisiae deletion strains, locus YKL067W, strain YNK1, stronger effect = lower value 0.944 | S. cerevisiae deletion strains, locus YKL101W, strain HSL1, stronger effect = lower value 0.961 | S. cerevisiae deletion strains, locus YKL193C, strain SDS22, stronger effect = lower value 0.979 | S. cerevisiae deletion strains, locus YLR133W, strain CKI1, stronger effect = lower value 0.905 | S. cerevisiae deletion strains, locus YML070W, strain DAK1, stronger effect = lower value 0.692 | S. cerevisiae deletion strains, locus YMR001C, strain CDC5, stronger effect = lower value 0.982 | S. cerevisiae deletion strains, locus YMR205C, strain PFK2 (second series), stronger effect = lower value 0.935 | S. cerevisiae deletion strains, locus YMR277W, strain FCP1, stronger effect = lower value 0.977 | S. cerevisiae deletion strains, locus YNL006W, strain LST8, stronger effect = lower value 0.992 | S. cerevisiae deletion strains, locus YNL020C, strain ARK1, stronger effect = lower value 0.915 | S. cerevisiae deletion strains, locus YNL161W, strain CBK1, stronger effect = lower value 0.992 | S. cerevisiae deletion strains, locus YNL207W, strain RIO2, stronger effect = lower value 0.966 | S. cerevisiae deletion strains, locus YNL222W, strain SSU72, stronger effect = lower value 0.988 | S. cerevisiae deletion strains, locus YNL307C, strain MCK1 (second series), stronger effect = lower value 0.69 | S. cerevisiae deletion strains, locus YOL078W, strain AVO1, stronger effect = lower value 0.98 | S. cerevisiae deletion strains, locus YOL136C, strain PFK27, stronger effect = lower value 0.867 | S. cerevisiae deletion strains, locus YOR061W, strain CKA2, stronger effect = lower value 0.886 | S. cerevisiae deletion strains, locus YOR231W, strain MKK1, stronger effect = lower value 0.689 | S. cerevisiae deletion strains, locus YOR329C, strain SCD5, stronger effect = lower value 0.991 | S. cerevisiae deletion strains, locus YPL031C, strain PHO85, stronger effect = lower value 0.795 | S. cerevisiae deletion strains, locus YPL209C, strain IPL1, stronger effect = lower value 0.991 | S. cerevisiae deletion strains, locus YPR025C, strain CCL1, stronger effect = lower value 0.993 | S. cerevisiae deletion strains, locus YPR106W, strain ISR1, stronger effect = lower value 1 | S. cerevisiae deletion strains, locus YPR111W, strain DBF20, stronger effect = lower value 1.01 | S. cerevisiae deletion strains, strain NNK1, stronger effect = lower value 0.996 | S. cerevisiae deletion strains, strain TSCII, stronger effect = lower value 0.991
